# In PubChem BioAssay (Tox21):
# The source made the active and inactive calls. The call rests on the fitted dose curve.
# Target: Acetylcholinesterase (Homo sapiens) (UniProt P22303)
# Experiment: Acetylcholinesterase (AChE) small molecule antagonists: enzyme-based qHTS assay (AID 1347397); further: nearly all actives have a fitted effect of over 55% in size
# Details: Potency: AChE enzyme activity inhibition; outcome: AChE enzyme activity inhibition; series mostly up to 115 µM; activity change, negative = inhibition: at the top concentration
# From the text: National Center for Advancing Translational Sciences [NCATS]
# Division of Preclinical Innovation [DPI]
# U.S. Environmental Protection Agency [EPA]
# National Institutes of Environmental Health Sciences [NIEHS]
# National Toxicology Program [NTP]
# U.S. Food and Drug Administration [FDA]
# Acetylcholinesterase (AChE) is the primary cholinesterase in the body that hydrolyzes a key neurotransmitter, acetylcholine. Inhibition of AChE activity can lead to neurotoxicity. The known inhibitors include organophosphorous pesticides (OP), chemical warfare agents, drugs, and various phytochemicals.
# An enzyme-based assay with the recombinant human AChE and Amplite Colormetric acetylcholinesterase assay kit (AAT Bioquest, Sunnyvale, CA) was used to evaluate the chemicals in the Tox21 10K library that inhibit AChE activity. The assay uses 5, 5-dithiobis-(2-nitrobenzoic acid) (DTNB) to quantify the thiocholine produced from the hydrolysis of acetylthiocholine by AChE.
# Tox21 Assay Protocol Summary:
# For the enzyme-based AChE assay, recombinant human AChE (50 mU/mL) in 4 uL/well was dispensed into black, clear-bottom 1536-well plates using a Multidrop Combi dispenser (Thermo Scientific, MA). Then, 23 nL of compound or DMSO (vehicle control) was transferred into the assay plates by a Pintool Station (Wako Automation, CA). The plates were incubated for 30 min at room temperature, followed by the addition of 4 uL of colorimetric detection cocktail solution (DTNB, acetylthiocholine) into each well using a Flying Reagent Dispenser (Beckman Coulter, CA) and then 10 min incubation at room temperature.
# On the % scale 0 is the no-effect control and ±100 the full control effect.
# Sequence of Acetylcholinesterase (Homo sapiens) (P22303 whole entry, looked up): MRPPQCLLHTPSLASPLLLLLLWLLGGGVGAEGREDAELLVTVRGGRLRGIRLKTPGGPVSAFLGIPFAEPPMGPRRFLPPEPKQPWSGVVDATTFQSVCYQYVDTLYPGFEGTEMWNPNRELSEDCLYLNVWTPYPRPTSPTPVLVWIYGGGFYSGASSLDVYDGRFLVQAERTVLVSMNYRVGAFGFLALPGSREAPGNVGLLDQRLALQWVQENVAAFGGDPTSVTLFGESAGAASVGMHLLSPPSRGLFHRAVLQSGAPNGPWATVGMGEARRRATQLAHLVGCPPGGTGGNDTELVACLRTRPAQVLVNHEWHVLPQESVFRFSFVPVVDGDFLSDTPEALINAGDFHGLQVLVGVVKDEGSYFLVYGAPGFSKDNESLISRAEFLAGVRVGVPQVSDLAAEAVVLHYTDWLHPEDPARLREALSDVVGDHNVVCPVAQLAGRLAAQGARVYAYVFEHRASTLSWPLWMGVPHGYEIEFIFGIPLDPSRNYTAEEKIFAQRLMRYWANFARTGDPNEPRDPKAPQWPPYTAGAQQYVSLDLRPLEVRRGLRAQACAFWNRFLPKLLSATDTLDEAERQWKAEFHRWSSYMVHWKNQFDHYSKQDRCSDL
row,Compound,"activity change, negative = inhibition"
1,C=C(C)C1CC=C(C)C(O)C1 (stereo not given),2.45% (inactive)
2,C[C@@H]1C[C@H]2[C@@H]3CCC4=CC(=O)C=C[C@]4(C)[C@@]3(F)[C@@H](O)C[C@]2(C)[C@@]1(O)C(=O)CO,-2.3% (inactive)
3,O=c1[nH][nH]c(=O)c2cc([N+](=O)[O-])ccc12,2.58% (inactive)
4,CC(C)C(OC(=O)c1ccccc1)C(C)(C)COC(=O)c1ccccc1 (stereo not given),-0.906% (inactive)
5,CCOC(=O)CCc1ccccc1,1.94% (inactive)
6,NC(=O)Nc1ccc(Cl)c(Cl)c1,1.06% (inactive)
7,CCOC(=O)/C=C/C(=O)OCC,0.678% (inactive)
8,O=S(=O)(O)c1ccc2c(N=Nc3ccc(S(=O)(=O)O)c4ccccc34)c(O)c(S(=O)(=O)O)cc2c1,1.09% [at 10.5 µM] (inactive)
9,CC(=O)Nc1ccc(OCCOCCOc2ccc(NC(C)=O)cc2)cc1,0.574% [at 53 µM] (inactive)
10,O=C(Nc1cccc([N+](=O)[O-])c1)c1cc2ccccc2cc1O,-12% (inactive)
11,CCCC[N+](C)(CCCC)CCCC,-5.02% (inactive)
12,C=CC/C=C/C/C=C/C/C=C/C,1.22% (inactive)
13,CCCCCCCCCOC(=O)c1ccccc1C(=O)OCCCCCCCCC,-3.68% (inactive)
14,C=COCCCC,-0.551% (inactive)
15,CCc1cc(Cc2cc(CC)c(N)c(CC)c2)cc(CC)c1N,0.278% (inactive)
16,CCOC(C)(C)C,0.133% (inactive)
17,Cc1cc2c(cc1CC(=O)c1sccc1S(=O)(=O)Nc1onc(C)c1Cl)OCO2,0.313% [at 53 µM] (inactive)
18,C=CC(=O)OCCCl,1.34% (inactive)
19,NC(=O)c1ncn([C@@H]2O[C@H](CO)[C@@H](O)[C@H]2O)c1N,-0.0078% [at 53 µM] (inactive)
20,Cc1ccc(N)cc1O,3.19% (inactive)

row,Compound,"activity change, negative = inhibition"
1,COCc1ccc(COC)cc1,-0.606% (inactive)
2,COc1c(N2C[C@@H]3CCCN[C@@H]3C2)c(F)cc2c(=O)c(C(=O)O)cn(C3CC3)c12,-1.78% [at 53 µM] (inactive)
3,CC[C@H](NC(=O)c1cc(F)ccc1NS(=O)(=O)c1cccc2cccnc12)c1ccccc1,-12.9% (inactive)
4,CC(C)CCOC(=O)CC(C)C,-0.516% (inactive)
5,CCCCCCCCCCC=O,0.136% (inactive)
6,O=C1C(=O)c2ccccc2C(O)=C1C1CCC(c2ccc(Cl)cc2)CC1 (stereo not given),-0.945% [at 53 µM] (inactive)
7,Cc1cccc(C)c1NC(=O)CN(CC(=O)O)CC(=O)O,1.89% [at 53 µM] (inactive)
8,O=CCCc1ccccc1,0.138% (inactive)
9,SC1CCCCC1,0.54% (inactive)
10,O=C(CCBr)N1CCN(C(=O)CCBr)CC1,0.821% [at 53 µM] (inactive)
11,CCN(CC)c1ccc2c(-c3ccc(S(=O)(=O)O)cc3S(=O)(=O)[O-])c3ccc(=[N+](CC)CC)cc-3oc2c1,2.32% (inactive)
12,CC1=CP(=O)(c2ccccc2)CC1 (stereo not given),0.953% (inactive)
13,CCCC(c1cc(C(C)(C)C)c(O)cc1C)c1cc(C(C)(C)C)c(O)cc1C,-2.71% (inactive)
14,O=C(O)CNC(=O)CNC(=O)CNC(=O)CSC(=O)c1ccccc1,0.97% [at 53 µM] (inactive)
15,Nc1nnc(-c2ccc([N+](=O)[O-])o2)o1,12.5% (inactive)
16,CCCCC(CC)COC(=O)c1ccccc1O (stereo not given),0.273% [at 53 µM] (inactive)
17,C/C(=N\[Si](C)(C)C)O[Si](C)(C)C,1.23% (inactive)
18,COc1cc(N)c(Cl)cc1C(=O)NC1CCN(CCCOc2ccc(F)cc2)CC1OC (stereo not given),-5.06% [at 53 µM] (inactive)
19,CCCCCCCC/C=C/CCCCCCCC1=NCCN1CCO,-0.138% (inactive)
20,COc1ccc(OC(=O)N(CC(=O)O)Cc2ccc(OCCc3nc(-c4ccccc4)oc3C)cc2)cc1,0.436% [at 53 µM] (inactive)
